These results are taken from PubChem BioAssay.

The structures appear in SMILES notation. Results filed as inconclusive are left out. Calls of active or inactive are those of the source. Unless noted, how the calls were made is not given here.

The nature of assay [1]: enhancers of glutamate uptake in motor neurons, MN-1 cell line (AID 1612).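 Further: tested at 1 µM final; 0% = mean of DMSO vehicle wells on each plate; positive means more glutamate uptake than control and negative means less.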 The conditions noted are these: MN-1 motor neuron cells, stronger effect = higher value.
Assay [2] in a line: reducers of polyQ inclusions in PC12 cells, cell-based, NGF-treated PC12, GFPQ80 (AID 1614).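 Further: lower means fewer inclusions and 0 means no inclusions at all.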 Particulars: PC12 NGF-treated GFP-polyQ80 inclusion reduction.
Assay [3] can be described thus: suppressors of polyglutamine aggregation in yeast, 75Q-TubH (AID 1616). The conditions noted are these: S. cerevisiae 75Q-TubH polyglutamine aggregation suppression; stronger effect = higher value.
In assay [4] the target is ATP-dependent translocase ABCB1 (Homo sapiens) (UniProt P08183). Description: MDR1 (ABCB1) efflux transporter inhibition, cell-based (AID 377; in the data active means fluorescence slope change above about 50%). Particulars: MDR1-expressing cells, fluorescent substrate accumulation slope; stronger effect = higher value; concentration not given here.
Assay [5] is described as follows: protection against mutant huntingtin cytotoxicity, PC12 cells, LDH release (AID 1610). Particulars: PC12 mutant huntingtin toxicity, final LDH at 4 uM, stronger effect = lower value.
Assay [6] is described as follows: inhibitors of Cryptococcus chitosan production, flow cytometry, Cibacron Brilliant Red staining (AID 1347148).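 Further: compound exposure lasted three days at 37 degrees C.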 Particulars: Cryptococcus neoformans chitosan, stronger effect = lower value; at 10 µM unless noted.

Sequence of ATP-dependent translocase ABCB1 (Homo sapiens) (P08183 whole entry, looked up): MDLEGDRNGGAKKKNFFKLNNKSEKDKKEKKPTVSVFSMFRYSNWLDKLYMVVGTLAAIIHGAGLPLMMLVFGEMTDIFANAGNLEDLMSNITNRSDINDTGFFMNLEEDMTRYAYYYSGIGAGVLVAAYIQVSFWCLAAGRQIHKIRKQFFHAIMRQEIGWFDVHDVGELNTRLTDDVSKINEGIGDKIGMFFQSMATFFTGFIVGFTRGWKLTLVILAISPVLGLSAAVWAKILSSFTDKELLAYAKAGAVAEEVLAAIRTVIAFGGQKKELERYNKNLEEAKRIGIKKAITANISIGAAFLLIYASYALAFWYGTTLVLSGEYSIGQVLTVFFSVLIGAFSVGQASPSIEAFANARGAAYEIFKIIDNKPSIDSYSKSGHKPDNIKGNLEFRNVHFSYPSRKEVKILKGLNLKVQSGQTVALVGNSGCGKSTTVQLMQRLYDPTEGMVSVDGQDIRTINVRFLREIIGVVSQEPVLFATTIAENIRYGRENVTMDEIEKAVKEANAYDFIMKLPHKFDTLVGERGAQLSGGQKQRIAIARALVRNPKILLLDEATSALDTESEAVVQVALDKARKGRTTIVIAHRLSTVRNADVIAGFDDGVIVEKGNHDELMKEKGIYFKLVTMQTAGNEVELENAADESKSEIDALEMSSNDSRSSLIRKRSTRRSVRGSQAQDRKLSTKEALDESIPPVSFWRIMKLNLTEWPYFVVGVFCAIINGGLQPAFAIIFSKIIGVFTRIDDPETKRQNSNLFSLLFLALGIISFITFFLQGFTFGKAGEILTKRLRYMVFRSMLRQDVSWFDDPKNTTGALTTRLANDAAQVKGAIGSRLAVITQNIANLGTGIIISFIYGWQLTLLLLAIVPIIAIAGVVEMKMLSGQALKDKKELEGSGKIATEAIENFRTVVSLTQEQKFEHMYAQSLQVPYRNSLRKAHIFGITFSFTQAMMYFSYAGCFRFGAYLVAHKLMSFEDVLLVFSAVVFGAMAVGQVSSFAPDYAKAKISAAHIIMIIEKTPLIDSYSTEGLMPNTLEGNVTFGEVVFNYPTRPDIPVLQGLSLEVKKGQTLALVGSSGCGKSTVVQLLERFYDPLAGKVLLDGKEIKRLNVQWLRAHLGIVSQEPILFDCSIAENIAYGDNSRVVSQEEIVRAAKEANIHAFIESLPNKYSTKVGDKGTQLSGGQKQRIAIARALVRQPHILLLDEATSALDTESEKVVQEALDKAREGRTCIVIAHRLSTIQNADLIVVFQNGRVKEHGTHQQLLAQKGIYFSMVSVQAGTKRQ

On to `CC(Cc1ccc(O)c(O)c1)(NN)C(=O)O` (centres undefined), for which, in assay [1], the glutamate uptake change amounted to 6.68%. The compound further registered an inclusion score in assay [2] of 2. The same compound registered an aggregation suppression score in assay [3] of 1.15. Taken in the same sequence, the figures for `CC(C)(S)C(N)C(=O)O` (centres undefined) were -17.3%, 2 and 1.65.

`O=C(c1ccc(OCCN2CCCCC2)cc1)c1c(-c2ccc(O)cc2)sc2cc(O)ccc12`: in assay [4], the fluorescence slope change is 82.4% (active). Take `CC[C@H]1OC(=O)[C@H](C)[C@@H](O[C@H]2C[C@@](C)(OC)[C@@H](O)[C@H](C)O2)[C@H](C)[C@@H](O[C@@H]2O[C@H](C)C[C@H](N(C)C)[C@H]2O)[C@](C)(O)C[C@@H](C)CN(C)[C@H](C)[C@@H](O)[C@]1(C)O`: in assay [5], the normalised LDH release worked out at 0.795. Moreover, in assay [1], the glutamate uptake change worked out at 5.3%. The compound further yielded an inclusion score in assay [2] of 3. Further, the aggregation suppression score in assay [3] came to 0.581. `Cc1c(C(=O)NN2CCCCC2)nn(-c2ccc(Cl)cc2Cl)c1-c1ccc(I)cc1`: the fold fluorescence in assay [6] was 6.03 (inactive).

As for `CCN(CC)CC#CCOC(=O)C(O)(c1ccccc1)C1CCCCC1` (centres undefined), in assay [4], the fluorescence slope change was 225% (active). `CC(C)C[C@H](NC(=O)[C@@H](O)[C@H](N)Cc1ccccc1)C(=O)O`: the fold fluorescence in assay [6] was 3.88 [at 162.1 µM] (inactive).

As for `Cc1cccc(CCN2CCC(C(=O)c3ccc(NS(C)(=O)=O)cc3)CC2)n1`, the fold fluorescence in assay [6] was 4.01 [at 124.5 µM] (inactive).

For `O=C1C(c2c(O)[nH]c3ccccc23)=Nc2ccccc21`, in assay [6], the fold fluorescence is 3.17 [at 190.6 µM] (inactive).

With `CN1CCC[C@H]1c1cccnc1`, in assay [1], the glutamate uptake change is 15.4%. Further, in assay [2], the inclusion score stood at 2. For the same compound, the aggregation suppression score in assay [3] came to 1.26.

On to `NC(Cc1cc(I)c(Oc2ccc(O)c(I)c2)c(I)c1)C(=O)O` (centres undefined), for which, in assay [1], the glutamate uptake change was -8.22%. The compound further displayed an aggregation suppression score in assay [3] of 0.825. Regarding `O=c1[nH]c2ccccc2c2ccccc12`, in assay [6], the fold fluorescence is 3.09 [at 256.1 µM] (inactive). Regarding `CN(C)[C@@H]1C(=O)C(C(=O)NCN2CCCC2)=C(O)[C@@]2(O)C(=O)C3=C(O)c4c(O)cccc4[C@@](C)(O)C3CC12` (some centres undefined), the fluorescence slope change in assay [4] was 66.4% (active). As to `CCC[C@@H]1C[C@@H](C(=O)N[C@H]([C@@H](C)O)[C@H]2O[C@H](SC)[C@H](O)[C@@H](O)C2O)N(C)C1` (some centres undefined), the fluorescence slope change in assay [4] is 65% (active).
